Compound activity: PubChem BioAssay, Broad Institute
Not all results are given here.
aSyn UTR act: Activators via SNCA 5'UTR binding, MLPCN. alpha-synuclein 5'UTR reporter, activators screen. AID 1814. activity score, % (tested at 7.5 µM), hits read low. 7.1% of 300,000 active; in the data active = activity score below about -60%
* = called active by the depositor.

SMILES | aSyn UTR act
COc1ccccc1NC(=O)C/C(C)=N/NC(=O)c1ccccn1 | -103*
COC(=O)c1ccc(-c2ccc(Cl)cc2)nc1C | -126*
COc1ccc(CNC(=O)c2noc3c2CCCC3)cc1 | -103*
O=C(/C=C1\NC2(CCCC2)Cc2ccccc21)C(=O)N/N=C/c1ccccc1O | 74
Fc1ccc(/C=N/NC2=Nc3cccc4cccc2c34)cc1 | -294*
O=c1oc2ccccc2c2oc3cc(O)c(O)cc3c12 | -83*
COc1ccc(C(=O)NCCn2ccc3ccccc32)c(OC)c1 | -90*
Cc1ccc(C(=O)CC(=O)c2ccc(C)cc2O)cc1 | -95*
Cc1ccc(C(=O)Nc2nccc(-c3cccs3)n2)cc1 | -66*
Cn1nnnc1SCc1ccc(C(=O)Nc2ccccc2F)cc1 | -86*
O=C(NCCSc1ccccc1)c1ccc(Br)cc1 | -67*
COc1cccc(NC(=O)Nc2ccccc2SC)c1 | -72*
COc1ccc(/C=C/C(=O)Nc2ccccc2C(F)(F)F)cc1 | -141*
COc1cc(/C=N/O)ccc1OCc1ccccc1Cl | -113*
Cc1ccc(C(=O)/C=C/Nc2ccc3c(c2)OCO3)cc1 | -182*
CCc1nc(SCc2ccc(OC)cc2)n[nH]1 | -82*
CCNC(=S)NNC(=O)c1cc(-c2cccc(OCC)c2)nc2ccccc12 | -89*
Fc1ccc(/C=N/Nc2nccnc2Cl)cc1 | -120*
N#CCCN1CCN(C(=S)c2ccc(-c3cccc(Cl)c3)o2)CC1 | -89*
Cc1ccc(OCc2nc(-c3ccccc3)no2)c(C)c1 | -212*
c1ccc(OCCCc2nc(-c3ccccn3)no2)cc1 | -85*
O=C(O)c1cccc(OCc2ccccc2Cl)c1 | -188*
CC(C)(C)NCC(=O)N/N=C/c1ccc(OCc2ccccc2)cc1 | -72*
N#C/C(=C/c1ccc(N2CCOCC2)o1)c1ccc(Br)cc1 | -284*
CCN1CCN(c2nc3sc4c(c3c3ncnn23)CC(C)CC4)CC1 (stereo not given) | -64*
SMILES | aSyn UTR act
CN(Cc1cccs1)C(=O)Cc1csc(-c2ccccc2)n1 | -116*
COc1ccc(/C=C2\CCn3c2nc2ccccc2c3=O)cc1OC | -256*
CCC/C(=N/NC(=O)c1ccc2c(c1)OCO2)c1cccs1 | -69*
COc1ccccc1NC(=S)NNC(=O)c1ccc(O)cc1 | -106*
O=C(NCc1cccs1)c1nc(-c2cccs2)no1 | -100*
CCCCOC(=O)CSc1nc2c(cc1C#N)C(=O)CC(C)(C)C2 | -133*
Cc1ccnc(NC(=O)CNC(=O)c2sc3ccccc3c2Cl)c1 | -216*
Cc1ccc(NC(=S)Nc2ccccn2)cc1C | -112*
CCC(=O)NC(c1ccc(Cl)cc1Cl)c1ccc2cccnc2c1O (stereo not given) | 75
C=CCN(CC=C)CCOc1ccc(OC(C)C)cc1 | -63*
c1ccc(CSc2ccc(-c3ccccn3)nn2)nc1 | -62*
O=C(NCCc1ccccc1)c1cccs1 | -94*
COc1cc(C2NC(=S)NC(C)=C2C(=O)Nc2ccc(C)cc2)ccc1O (stereo not given) | -171*
Cc1ccc(C(=O)Cn2c(=N)n(N)c3ccccc32)cc1 | -166*
O=C(/C=C/c1cccs1)Nc1ccc([N+](=O)[O-])cc1 | -147*
CC1CCCCN1CCCNC(=O)c1ccc2nc(N3CCCCC3)sc2c1 (stereo not given) | -326*
CCCN1C=CC(=C/C=C(\C#N)C(=O)OCC)C=C1 | -157*
Cc1cccc(OCC(=O)Nc2cccc(O)c2)c1 | -162*
Cc1nc2ccccn2c1C(=O)N/N=C/c1ccc([N+](=O)[O-])o1 | -81*
CNc1nc(-c2ccc([N+](=O)[O-])cc2)cs1 | -135*
N#CC(C#N)=C(Nc1ccc(F)cc1)SCc1cccc(Br)c1 | 48
Cc1cc2nc(N3CCN(C(=O)c4ccco4)CC3)sc2cc1C | -129*
O=C(NC12CC3CC(CC(C3)C1)C2)c1ccc(-c2cccc(Cl)c2)o1 | -133*
CC(=O)c1cccc(Nc2c3c(nc4ccccc24)CCC3)c1 | 75
O=S(=O)(Nc1ccc(-c2nc3cccnc3s2)cc1)c1ccccc1F | -84*
SMILES | aSyn UTR act
O=C(c1cnn(-c2nc3ccccc3s2)c1)c1ccccc1O | -117*
CN(C)/N=C/C=C1\CC/C(=C\c2ccc(Br)cc2)C1=O | -84*
Cc1nc2ccc(C(=O)OCc3ccccc3Br)cc2nc1C | -166*
Cc1[nH]nc(Nc2ccc(C(C)C)cc2)c1[N+](=O)[O-] | -151*
O=C(Nc1ccc2c(c1)OCO2)N1CCCC1 | -88*
Cc1ccc(NC(=O)c2cccnc2)c([N+](=O)[O-])c1 | -63*
COc1ccc(C2=NOC(CN3C(=O)c4ccccc4S3(=O)=O)C2)cc1 (stereo not given) | -175*
CCOc1ccc(-n2nc3ccc(NC(=O)c4ccc5c(c4)OCCO5)cc3n2)cc1 | 47
Cc1ccccc1CS(=O)(=O)c1ncc(Cl)c(C(=O)Nc2ccc(F)cc2)n1 | 64
C/C(=N/N=C(\C)c1ccccc1O)c1ccccc1O | -115*
COc1ccccc1NC(=O)C(=O)c1cn(CC(=O)N2CCOCC2)c2ccccc12 | -119*
CC(C)(C)NC(=O)COC(=O)c1ccccc1Nc1ccc(SC(F)F)cc1 | -145*
N#Cc1c(/N=C/N2CCOCC2)sc2c1CCCCC2 | -122*
O=C(CCc1nc2ccccc2s1)c1ccccc1 | -85*
CCOC(=O)c1sc(=NC(=O)CCSc2ccccc2)n(C)c1C | -146*
c1ccc(N2CCN(c3ncccn3)CC2)cc1 | -68*
Brc1ccc(/C=N/Nc2ccccn2)cc1 | -193*
Cc1ccc(S(=O)(=O)N2CCCC2CNC(=O)C(=O)Nc2ccc(F)cc2)cc1 (stereo not given) | -74*
CCN1CCc2c(sc(NC(=O)C3COc4ccccc4O3)c2C(N)=O)C1 (stereo not given) | -96*
Cc1cccc(C)c1OCC(=O)Nc1ccc2c(c1)OCCO2 | -158*
O=C(NCC1CCCN(C(=O)c2cscn2)C1)c1ccccc1Cl (stereo not given) | -78*
Cn1c(=Nc2ccccc2)sc2ccccc21 | -77*
O=C(CSc1ccc(Cl)cc1)Nc1ccc(-c2nc3ccccc3[nH]2)cc1 | -94*
COc1ccc(N2C(N)=NC(N)=NC2(C)C)cc1 | 81
O=C(Nc1cccc2cccnc12)c1cc(F)c(F)cc1Cl | -74*
SMILES | aSyn UTR act
CNC(=O)c1c(NC(=O)c2cccc(C)c2)sc2c1CCC2 | -213*
CC(C)OC(=O)Nc1ccc2c(c1)N(C(=O)N1CCN(C)CC1)c1ccccc1CC2 | -62*
O=C(O)[C@@H]1CCCC[C@@H]1C(=O)N1CCc2ccccc2C1CN1C(=O)c2ccccc2C1=O (stereo not given in full) | 68
O=C(Nc1ccc([N+](=O)[O-])cn1)c1ccc2c(c1)OCO2 | -91*
CC#CC(=O)N1CCC(n2nccc2NC(=O)c2ccc3c(c2)OCO3)CC1 | -83*
c1ccc2[nH]c(-c3ccnc4ccccc34)nc2c1 | -96*
c1ccc(OCc2nc(-c3cccs3)no2)cc1 | -173*
CN1CCC(=O)N([C@H](CSc2ccc(Br)cc2)c2ccccc2)CC1 | -104*
Cc1ccc(C(=O)Nc2nnn(C)n2)cc1 | -76*
Nc1ccc2nc(N3CCOCC3)sc2c1 | -69*
O=C(Nc1nc(-c2ccccc2)cs1)c1ccc(Br)o1 | -79*
O=C(COc1ccccc1)Nc1nc2ccccc2[nH]1 | -150*
CCc1ccc(-n2cc(-c3ccc([N+](=O)[O-])cc3)[nH]c2=S)cc1 | -108*
COc1ccc(-c2nnc(-c3ccccc3)o2)cc1OC | -168*
O=C1CCCCC1Sc1nnc(Nc2ccccc2)s1 (stereo not given) | -127*
O=C(COc1ccccc1-c1ccccc1)NNC(=O)NC1CCCCC1 | -83*
